# Measurements as given in PubChem BioAssay AID1850 (Southern Research Specialized Biocontainment Screening …, 2009).
# In all, about 310,000 compounds went through this assay and about 1,000 (0.32%) were called active. Only a sample is shown. Measured potencies and affinities stand elsewhere. Unmarked numbers belong to inactive results. The rule behind the calls is not given here.
# Test: Inhibition of PhoP regulon, Salmonella typhi GFP reporter cells, confirmation, 4 h (AID 1850);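 note: 0% = induced wells with vehicle and 100% = uninduced wells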
# Settings: Salmonella Typhi PhoP-promoter GFP reporter, fluorescence, at 50 µM, stronger effect = higher value
row,SMILES,inhibition
1,O=C(N/N=C/c1ccc(Br)s1)c1cccs1,5.12%
2,O=C(N/N=C/c1ccccn1)c1ccncc1,10.1%
3,O=C(N/N=C/c1ccccn1)c1ccco1,8.62%
4,O=C(N/N=C/c1ccncc1)c1cccs1,-16.1%
5,Cc1ccc(/C=N/NC(=O)c2cccs2)s1,-3.78%
6,O=C(N/N=C/c1ccccn1)c1ccc(Br)cc1,8.46%
7,CC(C)NC(=O)NC(=O)COC(=O)CCOc1ccccc1,1.53%
8,O=C(CC1(CC2=NS(=O)(=O)c3ccccc3N2)CCCC1)NCCc1ccccc1,-20.4%
9,O=C(NCC1CC1)c1cc(-c2ccccc2)nn1CC1CC(c2cccc([N+](=O)[O-])c2)=NO1 (stereo not drawn),4.4%
10,Cc1ccc(Cl)cc1N1CCN(S(=O)(=O)c2c(C)[nH]c(=O)[nH]c2=O)CC1,8.84%
11,CCn1cc(C(=O)O)c(=O)c2cc(F)c(N3CCN(C(=S)NC(=O)c4c(OC)cccc4OC)CC3)cc21,3.3%
12,C=CCNC(=S)N1CCN(c2cc3c(cc2F)c(=O)c(C(=O)O)cn3CC)CC1,-3.14%
13,Cn1nnnc1SCC(=O)NCCCc1ccccc1,0.19%
14,Cc1cccc(NC(=O)COC(=O)Cc2c[nH]c3ccccc23)c1C,-3.69%
15,O=C(NC(=S)NCc1cccnc1)c1cc(Br)ccc1Cl,-7.31%
16,O=C(COc1ncnc2ccccc12)NCC1CCCO1 (stereo not drawn),7.4%
17,O=C(NNS(=O)(=O)c1ccccc1[N+](=O)[O-])c1cccc([N+](=O)[O-])c1,-5.01%
18,Cc1cc(S(=O)(=O)Nc2cccc([N+](=O)[O-])c2)c(C)s1,-6.89%
19,Cc1occc1C(=O)NC(C)C12CC3CC(CC(C3)C1)C2 (stereo not drawn),2.3%
20,CCC1(CC)Cc2ccccc2C(CC(=O)N2CCOCC2)=N1,-0.09%
21,COc1ccc(/C=C/C(=O)c2cc(Cl)cc(Cl)c2O)c(OC)c1,1.28%
22,Cc1ccc(C(C[N+](=O)[O-])c2c(-c3ccccc3O)[nH][nH]c2=O)cc1 (stereo not drawn),3.54%
23,O=c1[nH][nH]c(-c2ccccc2O)c1C(C[N+](=O)[O-])c1ccccc1 (stereo not drawn),10.2%
24,Cc1ccc2c(C)c(C(=O)Nc3cccnc3)oc2c1,-1.18%

row,SMILES,inhibition
1,CCN(CC)S(=O)(=O)c1ccc(/C=C/C(=O)Nc2ccc(Br)cc2F)cc1,-3.09%
2,c1ccc(Nc2c3c(nc4ccccc24)CCC3)cc1,-12.1%
3,c1ccc2c(Nc3ccc4c(c3)OCCO4)c3c(nc2c1)CCCC3,-7.16%
4,N#Cc1cccc(Nc2c3c(nc4ccccc24)CCC3)c1,-6.96%
5,c1ccc2c(Nc3ccc4c(c3)OCCO4)c3c(nc2c1)CCC3,19.5%
6,CC(=O)c1ccc(Nc2c3c(nc4ccccc24)CCCC3)cc1,-0.46%
7,COc1cc(Nc2c3c(nc4ccccc24)CCC3)cc(OC)c1OC,-13.8%
8,Cc1ccc2nc3c(c(Nc4ccccc4)c2c1)CCC3,1.9%
9,COc1ccc(Nc2c3c(nc4ccc(C)cc24)CCC3)cc1,26.7%
10,O=C(O)C1C2CCC(C2)C1C(=O)N1CCCC1 (stereo not drawn),6.43%
11,COc1ccc(S(=O)(=O)N(C)CC(=O)NCCC2=CCCCC2)cc1OC,9.61%
12,C/C(CC(=O)Nc1ccccc1C(F)(F)F)=N\NC(=O)c1cnccn1,-1.08%
13,CCCn1c(O)c(N=NC(=O)CNC(=O)Cc2ccc(OC)cc2)c2ccccc21,-19.2%
14,CCCN(CCC)S(=O)(=O)c1cccc(C(=O)N=c2sccn2C)c1,-5.43%
15,Cc1cccc(NC(=O)c2cc([N+](=O)[O-])ccc2Cl)c1O,-4.69%
16,CCOc1cc(C(=O)Nc2ccc3c(c2)OCO3)ccc1OCCOc1ccccc1Cl,-0.32%
17,Cc1ccc2nc3c(c(Nc4cccc(O)c4)c2c1)CCC3,7.27%
18,CC(=O)c1cccc(Nc2c3c(nc4ccccc24)CCC3)c1,12.8%
19,O=C(Cc1ccsc1)Nc1cc(F)ccc1F,3.38%
20,O=C(COc1ccc(S(=O)(=O)N2CCCCC2)cc1Cl)N1CCOCC1,-6.77%
21,COc1ccc(Cl)cc1NC(=O)C1CC(=O)N(C2CCCCC2)C1 (stereo not drawn),-8.7%
22,O=C(COC(=O)c1ccc(Br)o1)NCCNC(=O)COC(=O)c1ccc(Br)o1,-1.54%
23,Cc1cc(C(=O)N2CCC(Cc3ccccc3)CC2)c(C)o1,-3.49%
24,CCOc1ccc(NC2=NCCCS2)cc1,-2.96%
